Only some compounds are listed: those with a hit (about 4.1% of all), similar ones and a draw of the others.
hgDAF12 agonist – hgDAF-12 agonism, primary luciferase screen | hit rate 1.8% among 370,000 | AID 687014 | HEK293 GAL4-hgDAF12 UAS-luciferase reporter, agonist luminescence; normalized to butyrate control | activation, % at 6.8 µM;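 active = activation above a cutoff set at the mean of all screened compounds plus 3 SD, cut at about 10% in these data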;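 also: 0% = DMSO wells and 100% = sodium butyrate wells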
DAX1 inh-1 – inhibitors of DAX1 repression of SF-1 activated StAR promoter; hit rate 1.1% among 370,000; HEK293T StAR-luciferase reporter, SF-1/DAX-1 repression relief; AID 652010; inhibition, % at 6.8 µM;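 active = inhibition above the mean over all tested compounds plus 3 SD, cut at about 3.6% in these data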;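 also: 0% = DAX-1 cells with DMSO and 100% = cells lacking DAX-1 with DMSO; higher inhibition means more luminescence from relief of DAX-1 repression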
hcDAF-12 act – activates DAF-12 receptor from parasite H. contortus. AID 652067. HEK293 hcDAF-12 lit1-tk-luc reporter, luminescence; 0% DMSO, 100% Δ7-dafachronic acid. hit rate 1.4% among 370,000. activation, % at 6.8 µM;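 active = activation above the mean of all tested compounds plus 3 SD, cut at about 5.5% in these data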;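 also: 100% = response to 3 µM Δ7-dafachronic acid high control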
DAX1 inh-2 – NR0B1 (DAX1) inhibition. AID 504766. P51843. inhibition, % at 6.75 µM. HEK293 Gal4-DAX1 luciferase reporter, luminescence. hit rate 0.99% among 340,000;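 active = inhibition above the mean over all tested compounds plus 3 SD, cut at about 4.2% in these data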;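 also: 0% = DAX1-transfected cells with DMSO and 100% = empty-vector control cells with DMSO; inhibition shows as a rise in luminescence from relieved DAX1 repression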
ssDAF-12 act – S. stercoralis DAF-12 activation, primary screen. hit rate 1% among 370,000. HEK293 ssDAF-12/GRIP1 lit1-tk-luc reporter, luminescence; % of 3 µM dafachronic acid response. activation, % at 6.8 µM. AID 652126;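 active = activation above the mean over all tested compounds plus 3 SD, cut at about 0.9% in these data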;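 also: 0% = DMSO-only wells and 100% = 3 µM delta7-dafachronic acid wells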
hgDAF12 conf – hgDAF-12 agonism, confirmation assay; shares compounds with hgDAF12 agonist; HEK293 GAL4-hgDAF12 luciferase reporter, agonist mode; percent of butyrate response; activation, % at 6.8 µM; hit rate 80% among 3,300; AID 743050;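 active = mean activation over triplicate wells above the hit cutoff derived from the earlier primary screen, cut at about 11% in these data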;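 also: 0% = DMSO low control and 100% = 2 mM sodium butyrate high control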
LXRb DAF12 ctr – activates human LXR-beta, counter-screen for DAF-12 agonists | shares compounds with hgDAF12 agonist | HEK293 Gal4-LXR luciferase reporter, 24 h | activation, % at 6.8 µM | 3,300 tested, under 10 active | AID 743051;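 active = mean activation of the triplicate above a set limit carried over from the primary screen, none filed active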
Target sequence (P55055 whole entry, looked up, the tested form may be a part): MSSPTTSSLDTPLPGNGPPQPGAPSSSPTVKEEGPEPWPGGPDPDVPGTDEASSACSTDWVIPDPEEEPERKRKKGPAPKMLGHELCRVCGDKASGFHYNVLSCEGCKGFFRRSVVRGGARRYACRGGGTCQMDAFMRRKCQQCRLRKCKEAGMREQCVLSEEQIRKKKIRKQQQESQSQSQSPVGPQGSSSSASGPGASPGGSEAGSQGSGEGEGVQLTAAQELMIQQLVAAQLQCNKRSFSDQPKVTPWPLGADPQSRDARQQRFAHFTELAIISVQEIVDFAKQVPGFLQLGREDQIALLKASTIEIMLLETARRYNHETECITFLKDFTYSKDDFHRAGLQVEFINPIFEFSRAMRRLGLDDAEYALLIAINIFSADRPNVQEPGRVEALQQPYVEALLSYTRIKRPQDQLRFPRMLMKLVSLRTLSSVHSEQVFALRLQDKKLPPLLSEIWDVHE
* hit, by the source's call; / = no result given.

SMILES	hgDAF12 agonist	DAX1 inh-1	hcDAF-12 act	DAX1 inh-2	ssDAF-12 act	hgDAF12 conf	LXRb DAF12 ctr
C=CCn1c(SCCN2CCCCC2)nc2c1c(=O)[nH]c(=O)n2C	-1.8	1.4	-2.1	0.5	-1.0	/	/
CCCOc1cccc(C(=O)Nc2ccc3c(c2)OCCO3)c1	18.6*	2.5	6.3*	-0.2	0.6	20.4*	0.9
Cc1ccccc1C(=O)NC1CCCCCCC1	14.6*	1.6	3.6	2.4	1.0*	12.2*	0.7
O=C(OCc1ccccc1)N1CCC2CC1c1ccc(N3CCNCC3)cc12 (stereo unspecified)	13.6*	-1.4	3.6	0.1	-0.2	8.3	0.1
COc1ccccc1/C=C/c1nc(C#N)c(N(C)C)o1	15.2*	0.7	5.8*	4.1	0.2	14.3*	0.6
O=C1C2C3C=CC(C4CC34)C2C(=O)N1/N=C/c1ccc([N+](=O)[O-])s1 (stereo unspecified)	5.5	-0.4	-0.9	0.7	-1.1	/	/
C/C(=N\NC(=O)c1ccoc1C)c1ccccc1	13.8*	3.9*	5.6*	/	0.6	11.2*	0.6
Cn1c(=O)c2c(ncn2Cc2ccc(O)c([N+](=O)[O-])c2)n(C)c1=O	0.3	-1.7	-0.1	/	-1.5	/	/
Cc1cc(-c2c(C)[nH]n(-c3ccccc3)c2=O)n(-c2ccccc2)n1	1.5	-0.6	0.3	-1.2	-0.4	/	/
CCOC(=O)c1sc(NC(=O)Nc2ccccc2)cc1C	16.9*	3.2	5.5	0.5	0.5	22.8*	1.2
COc1ccc(Cn2cc(COC(=O)N3CCOCC3)nn2)cc1	-4.1	0.0	-0.9	/	-0.7	/	/
COc1ccc(C(=O)Nc2ccc3c(c2)OCCO3)cc1Br	14.7*	2.3	2.3	2.4	0.1	15.1*	0.7
C/C(=N/NC(=O)c1ccccc1)c1ccc(NC(=O)C(F)(F)F)cc1	14.5*	2.3	3.9	1.7	-0.2	5.3	0.2
CSCc1ccc(C(=O)Nc2cccc(C)c2C)cc1	13.7*	1.3	1.7	0.9	1.7*	10.9*	0.5
CC(OC(=O)CCC(=O)c1cccs1)C(=O)Nc1ccccc1[N+](=O)[O-] (stereo unspecified)	-0.7	0.1	1.4	1.1	-0.5	/	/
Nn1c(Cc2cccc3ccccc23)nnc1SCc1ccccc1	3.8	0.0	-2.6	-0.4	-1.1	/	/
Cc1cccc(NC(=O)c2cccnc2)c1C	0.5	-0.4	-0.3	-1.5	-1.0	/	/
Cc1cc(O)ccc1Nc1cc(-c2cccc(N(C)C)c2)ncn1	13.8*	4.2*	5.8*	/	0.8	18.1*	0.5
COc1ccc(NC(=O)c2cc(C)nn2-c2ccccc2)cc1	8.5	-0.1	-0.7	0.1	-0.8	/	/
Cc1ccc(C(=O)N/N=C/c2ccc(N3CCOCC3)cc2)c(C)c1	14.4*	0.2	1.2	-1.1	-0.9	-1.0	0.0
Cn1cc(C2N3CC4(C)CN2CC(C)(C3)C4=O)c2ccccc21 (stereo unspecified)	16.0*	-0.9	-1.3	1.9	-1.4	0.6	0.0
COc1ccc(NC(=O)c2cc3ccccc3cc2OC)cc1OC	0.3	-0.8	-0.5	1.3	-0.7	/	/
Cc1ccc(-c2cn(-c3ccccc3)c(=S)[nH]2)cc1C	19.5*	0.5	6.2*	3.7	0.4	14.4*	1.0
CC(COc1ccc([N+](=O)[O-])cc1Cl)CN1CCC(C(O)(c2ccccc2)c2ccccc2)CC1 (stereo unspecified)	1.3	0.1	-2.4	/	-1.3	/	/
COC[C@H]1O[C@]2(c3ccccc3)CO[C@H]1[C@@H](/C=C/c1ccccc1)C2	-0.5	-0.3	-0.9	/	-1.0	/	/
SMILES	hgDAF12 agonist	DAX1 inh-1	hcDAF-12 act	DAX1 inh-2	ssDAF-12 act	hgDAF12 conf	LXRb DAF12 ctr
Cc1ccc(O)c(C2=NNC(c3ccc(Cl)cc3)C2)c1 (stereo unspecified)	14.6*	3.0	5.7*	2.4	0.6	12.7*	0.6
COc1ccc(NC(=O)N(C)C[C@H]2OCCCC[C@H](C)Oc3ccc(NC(=O)Nc4cccc5ccccc45)cc3C(=O)N([C@@H](C)CO)C[C@H]2C)cc1	0.9	-0.1	-0.1	/	-0.9	/	/
CCOC(=O)c1ccccc1NC1c2ccccc2C(=O)N1c1ccc(C)cn1 (stereo unspecified)	15.2*	2.7	2.7	1.0	0.2	6.3	0.2
COc1ccc(C(=O)O/N=C(\N)c2ccccc2)cc1OC	16.5*	2.1	5.2	5.9*	-0.2	11.7*	0.7
Cc1nn(C)cc1/C=C/C(=O)c1ccccc1	18.1*	3.0	4.6	2.7	0.4	16.2*	0.8
Cc1ccc(C(=O)COC(=O)c2ccc(O)cc2)cc1	14.1*	0.9	-0.1	1.8	-0.8	8.5	0.3
COc1ccccc1NS(=O)(=O)c1cccc(NC(=O)c2cc3ccccc3oc2=O)c1	15.6*	3.4	4.8	1.6	0.4	13.0*	0.4
O=C(NNC(=O)c1ccccc1Br)c1ccc(Cl)cc1	0.3	0.4	-3.2	0.6	-1.1	/	/
CC(=O)N1C[C@H]2CON(C)[C@H]2C[C@H]1c1cccc(-c2ccccc2C)c1	-12.9	-0.7	-5.4	-0.4	-1.8	/	/
O=C(CSc1nnc(COc2ccccc2)n1-c1ccccc1)Nc1ccc2c(c1)OCCO2	-2.7	1.7	-1.6	/	-2.0	/	/
CCn1ncc(/C=C/C(=O)c2ccccc2)c1C	16.8*	1.3	3.9	2.7	0.2	12.5*	0.8
CCCCN(C(=O)C1=COCCO1)c1c(N)n(CCCC)c(=O)[nH]c1=O	1.0	0.6	0.2	0.3	-0.9	/	/
O=C(Nc1nc2c(s1)C(=O)CCC2)c1ccccc1	15.5*	2.6	4.5	0.0	0.3	16.7*	0.9
CSc1ccccc1C(=O)Nc1ccc2c(c1)CCC2	7.0	0.3	1.8	0.7	-0.2	/	/
CC(=O)NC(Cc1ccccc1)C(=O)OCC(=O)c1ccc(Br)cc1 (stereo unspecified)	1.5	-0.3	0.3	0.4	-1.5	/	/
Clc1ccc2nc(N3CCCCC3)[nH]c2c1	19.9*	4.5*	5.7*	1.4	0.3	17.2*	0.9
C=CCN1C(C(=O)OC)CN(Cc2cn(Cc3ccc(OC)cc3)nn2)CCS1(=O)=O (stereo unspecified)	-5.4	0.7	-2.0	/	-1.6	/	/
COC(=O)N1C[C@H](Oc2ncccn2)[C@H]2C[C@@H]1c1ccccc1O2	1.4	0.0	-0.8	/	-0.7	/	/
CC(=Nc1ccc(C)cc1C)c1sc2ccccc2c1O	21.0*	4.2*	5.7*	5.8*	1.9*	24.1*	1.3
Cc1ccccc1NCC(=O)N/N=C/c1ccc[nH]1	0.2	/	-2.6	/	-1.5	/	/
Cc1cccc(C)c1Nc1nnc(SC/C(O)=C(\C#N)c2nc3ccccc3[nH]2)s1	-0.3	0.1	3.2	0.0	0.6	/	/

Screening results as filed in PubChem BioAssay.
